Assay results: PubChem BioAssay AID1246 (Columbia University Molecular Screening Center, 2008)
In all, about 120,000 compounds went through this assay and about 840 (0.7%) were called active. What follows is part of a selection rich in actives, with near analogues and random picks from the rest. Values without a mark were called inactive.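 How the source made its calls: active means inhibition above the batch mean plus 3 SD, and confirmed as a hit on visual image review (cut at about 43% in these data); inconclusive means passes the inhibition cutoff but fails visual image review; inactive means the rest.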

Assay: E-selectin induction blockers in HUVEC – imaging, immunofluorescence, high content, primary screen (AID 1246);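 further: 0% = TNF-stimulated DMSO wells and 100% = unstimulated control wells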
Details: HUVEC TNFa-induced E-selectin immunofluorescence, at 2 µM, hits give high values

SMILES	inhibition
C=CCn1c(=O)c2ccccc2n2c(SCC(=O)N3CCCc4ccccc43)nnc12	80.1% (active)
O=c1cc(O)c(-c2cccc(C(F)(F)F)c2)c(Cl)[nH]1	14.3%
CN(C)S(=O)(=O)c1cc(NC(=O)CN2C(=O)NC3(CCCc4ccccc43)C2=O)ccc1Cl (stereo not drawn)	67.1% (active)
COc1ccc(CN2CCNC(=O)C2CC(=O)N(C)Cc2ccccn2)cc1OC (stereo not drawn)	-8.81%
Cn1c(=O)cc(OCCCC(=O)N2CCN(c3ccccn3)CC2)c2ccccc21	-12.9%
CCCCOc1ccc(N(CC(=O)NCC2CCCO2)C(=O)CCC(=O)Nc2cc(C)ccn2)cc1 (stereo not drawn)	13.7%
COc1cccc(C(=O)N2CCCC(CCC(=O)NCc3ccc(F)c(F)c3)C2)c1 (stereo not drawn)	-27.8%
C/C=N/NC(=O)CCCC(=O)N/N=C/C	-10.5%
CCCS(=O)(=O)N1CCC(CCOc2ccccc2)(C(=O)OCC)CC1	-12.3%
COc1ccc(-c2nnn(Cc3nc(N)nc(N4CCCCC4)n3)n2)cc1	-40.4%
Cc1occc1C(=O)N1CCCc2ccccc21	19.4%
O=C1c2ccccc2NC(c2ccccn2)N1NS(=O)(=O)c1ccccc1 (stereo not drawn)	12.1%
Cc1cc(C)cc(OCC(=O)Nc2ccc(S(=O)(=O)Nc3ccccn3)cc2)c1	-36.2%
Cc1cc(C)n(-c2nnc(N3CCN(c4ccccc4)CC3)nn2)n1	1.97%
O=S(=O)(/N=C(/Nc1ccccn1)c1ccccc1)c1ccc(Cl)cc1	-19.7%
COc1ccccc1CNC(=O)c1cc(=O)c2ccccc2o1	6.95%
Cc1ccnc(NC(=O)CCCOc2ccccc2)c1	4.53%
COc1cccc(CNC(=O)c2n[nH]c3ccccc23)c1	21.4%
Cn1c(=O)cc(OCCCC(=O)N2CCN(Cc3ccc4c(c3)OCO4)CC2)c2ccccc21	52.1% (active)
CC(Sc1nnc2c(n1)C1CCC2(C)C1(C)C)C(=O)Nc1ccccc1 (stereo not drawn)	70.7% (active)
Cc1cc(C)n2nc(C(=O)N3CCN(Cc4ccc5c(c4)OCO5)CC3)nc2n1	-35.2%
CC(=O)c1cccc(NC(=O)Nc2ccc(C)cc2)c1	8.52%
CCc1nnc(NC(=O)CCCSc2nc3ccccc3[nH]2)s1	-35.3%
O=C(/C=C/c1ccccc1Cl)Nc1ccc(S(=O)(=O)Nc2ncccn2)cc1	-13.4%
O=C(Nc1cccc(F)c1)N1C2CCC1CC(O)(c1cccnc1)C2 (stereo not drawn)	-22.6%

SMILES	inhibition
O=S(=O)(/N=C(/Nc1ccccc1)c1ccccc1)c1cccs1	68.3% (active)
Cc1ccc(CSc2nc3[nH]ncc3c(=O)[nH]2)cc1	16%
O=C(O)c1ccc(NC(=O)c2cccs2)cc1	-5.04%
COc1ccc(-c2nc3cnccn3c2NC(C)(C)CC(C)(C)C)cc1O	78.6% (active)
CCOC(=O)N1CCN(CCC(=O)Nc2cc(OC)ccc2OC)CC1	-40.9%
CCCNC(=S)N1CCCC(c2nc3ccccc3[nH]2)C1 (stereo not drawn)	-49%
O=C(CC12CC3CC(CC(C3)C1)C2)NCc1ccco1	23.1%
Cc1cccc(C)c1NC(=O)C1CCCN1C(=O)OC(C)(C)C (stereo not drawn)	-33.1%
CN1CCC(OC(=O)COc2ccc(Cl)cc2Cl)CC1	12.5%
COc1ccc(C2/C(=C(/O)c3ccccc3)C(=O)C(=O)N2c2ncccn2)cc1OC (stereo not drawn)	-2.78%
CC1CC(C)CN(S(=O)(=O)c2ccc(C(=O)NN3CCOCC3)cc2)C1 (stereo not drawn)	-4.78%
CCOC(=O)COc1ccc([N+](=O)[O-])cc1	7.8%
CC(=O)NCCn1c(SCC(=O)Nc2ccc(C)cc2)nc2ccccc2c1=O	-10.7%
CC(=O)c1cnc(-c2ccccc2)s1	-23.3%
COc1ccc(-n2nnnc2SCC(=O)NCc2cccs2)cc1	12.9%
CCOC(=O)c1c(-c2ccc(C)cc2C)csc1NC(=O)CSc1nnnn1C	-25.1%
CCCOc1ccc(C(=O)NCCc2ccccc2)cc1	-42.2%
COc1ccc(-c2cc(C(F)(F)F)nc(NCc3cccnc3)n2)cc1	6.81%
Cc1ccc(CNC(=O)c2cccnc2Cl)cc1	-5.85%
CCN1CCN(CC(=O)Nc2sc3c(c2C#N)CCC3)CC1	9.33%
CC(=O)Nc1ccccc1Sc1ccc2c3c(cccc13)C(=O)N(c1ccc(C)cc1)C2=O	62.1% (active)
O=C(O)CCn1c(SCc2cc(=O)n3ccccc3n2)nc2ccsc2c1=O	7.79%
Cc1cc(C)c2c(c1)c(C)cc1nnc(SCC(=O)NCc3ccco3)n12	9.01%
CC(=O)Nc1ccc(C(=O)OCC(=O)Nc2ccc([N+](=O)[O-])cc2C(F)(F)F)cc1	-7.06%
C/[N+]([O-])=C\c1ccc([N+](=O)[O-])o1	-20.9%

SMILES	inhibition
N/C(Cc1ccc([N+](=O)[O-])cc1)=N\OC(=O)C1CCCCC1	-1.96%
CCc1cc2c(NC3CCCC3)ncnc2s1	-4.12%
Cn1c(SCC(=O)Nc2cccc(NC(=O)c3cccs3)c2)nnc1-c1ccncc1	26.7%
COc1ccc(NC(=S)Nc2ccccc2Cl)cn1	-66.9%
CCc1ccc(NC(=O)Cn2nc(C)c([N+](=O)[O-])c2C)cc1	24.3%
COc1ccc(OCC(=O)Nc2ccc(N3CCC(C)CC3)cc2)cc1	-61.5%
COC(=O)C(=Nc1ccccc1)/C(C(=O)C(=O)N(C)c1ccccc1)=C(\O)c1ccc(Cl)cc1	-20.7%
Oc1ccc(-c2nncn2-c2ccccc2)cc1	-13.7%
Cc1cc(C)n(Cc2cnc(N3CCOCC3)s2)n1	1.48%
Cc1cc(C)nc(SCC(=O)N(C)C)n1	0.21%
O=C(CSc1nc2ccccc2c(=O)n1CCCO)N1CCc2ccccc21	-7.95%
CC(=O)c1ccc(NC(=O)Nc2ccc([N+](=O)[O-])cc2C)cc1	70.8% (active)
CCN(CC)Cc1cc(C(C)=O)ccc1O	47.5% (active)
COc1ccc2c(c1OC)C(=O)OC2Nc1nc(-c2ccccc2)cs1 (stereo not drawn)	36.5%
COc1ccc(NC(=O)/C(Cl)=C(/Cl)S(=O)Cc2ccc(C)cc2)cn1 (stereo not drawn)	27.8%
COc1ccccc1CCNC(=O)c1cnccn1	70.2% (active)
CCOC(=O)c1nc(C)n(-c2ccc(Cl)cc2Cl)n1	-32.4%
CC12CCC(C(=O)N(NC(=O)c3ccccc3O)C1=O)C2(C)C (stereo not drawn)	-1.25%
CCN(C(=O)CN1CCN(Cc2ccccc2)CC1)c1c(N)n(Cc2ccccc2)c(=O)[nH]c1=O	-54.5%
CCCNc1ncnc2sc(C)c(C)c12	99.7% (active)
COc1ccc(CCNC(=O)CC2SC(=Nc3cc(C)cc(C)c3)NC2=O)cc1OC (stereo not drawn)	-40.4%
COc1ccc(Sc2nc(-c3ccccc3)ncc2OC)cc1	-16.9%
O=C(CCCN1C(=O)c2cccc3cccc(c23)C1=O)N1CCN(Cc2ccc3c(c2)OCO3)CC1	-25.6%
COCCNC(=O)/C(C#N)=C/c1nc(N(C)C)n(-c2ccc(F)cc2)c1Cl	6.3%
Cn1c(SCC(=O)N2CCCc3ccccc32)nc2ccccc2c1=O	-1.81%

SMILES	inhibition
Cc1ccc(C(=O)N/C(=C\c2cccs2)C(=O)NCCc2ccccn2)cc1C	-0.32%
O=C(CCSc1ccccc1)N1CCN(c2ccccc2F)CC1	-7.82%
Cc1cc(NC(=O)CCC(=O)N(CC(=O)NCC2CCCO2)c2ccccc2C)no1 (stereo not drawn)	66.4% (active)
CN1CCN(c2ccc(NC(=O)COc3ccc(Cl)cc3Cl)cc2)CC1	3.16%
Cc1ccc(OCC(=O)Nc2ccc(S(=O)(=O)Nc3ccccn3)cc2)cc1	-18.7%
CCn1c(SCC(=O)NCc2ccco2)nnc1-c1ccc(N)cc1	69.4% (active)
CC(=O)Oc1cccc(N2C(=O)CC(Nc3ccc(N4CCOCC4)cc3)C2=O)c1 (stereo not drawn)	-16.6%
CC(=O)c1ccc(N=C2SCCCN2C(=O)C2CCCCC2)cc1	7.89%
O=C(COC(=O)c1ccco1)NCc1ccc(Cl)cc1	-1.29%
Cc1ccc(C)c(Cn2cnc3c(oc4ccccc43)c2=O)c1	-10.7%
COC(=O)c1c(C(=O)OC)c(-c2cccc(C)c2)n2c1CS(=O)C2 (stereo not drawn)	58.3%
Cc1cc(Cl)ccc1N1C(=O)CC(SCCC(=O)O)C1=O (stereo not drawn)	-14%
CN(CC(=O)Nc1ccccc1F)CC(=O)Nc1ccccc1Br	-9.64%
COC(=O)c1ccc(NCC(=O)N2CCCCCC2)cc1	7.57%
CS(=O)(=O)n1nc(-c2ccco2)nc1N	-27.1%
CCOC(=O)c1c(NC(=O)CSc2nnc(CNc3ccc(C)cc3C)o2)sc(C)c1C	74.5% (active)
O=C(O)CCC(=O)NCc1ccc2[nH]c3c(c2c1)CCCC3	-12%
COc1ccc(Cc2nnc(NS(=O)(=O)Cc3ccccc3)s2)cc1	55.2%
CCCCN(C(=O)/C=C/c1ccco1)c1c(N)n(CC(C)C)c(=O)[nH]c1=O	7.93%
C=CCN(CC=C)C(=O)COC(=O)c1n[nH]c2ccccc12	-73.3%
Cn1nc(-c2ccccc2)c(CO)c1Sc1ccccc1	-21.3%
OCCNCCOc1ccc(Cl)c(Cl)c1	75.2% (active)
CCOC(=O)C(C)n1cnc2sc(C)c(C)c2c1=O (stereo not drawn)	23.1%
